Assay results: PubChem BioAssay (Tox21)
Records with an inconclusive call do not appear. Active and inactive are the calls of the source. Unless noted, calls follow the shape of the dose curve; as a rule, active = well fitted curve in the direction sought with a large enough effect in the repeat runs; inconclusive = weak or mixed curves; inactive = no such curve, though single readings can be large; an effect the other way counts as inactive or inconclusive.

Key:
[1] = molecular target: Aryl hydrocarbon receptor (Homo sapiens) (UniProt P35869); experiment: qHTS assay to identify small molecule that activate the aryl hydrocarbon receptor (AhR) signaling pathway (AID 743085); also: nearly all actives have a fitted effect of over 15% in size; also: potency is read from the fitted curve at half-maximal effect;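 as to activation: HG2L7.5c1 human HepG2 liver cells with stably integrated DRE-driven firefly reporter; series mostly up to about 70 µM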
Procedure, shortened: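 AhR agonist activity is inferred from enhanced light output of a DRE-controlled firefly luciferase reporter in HepG2 cells, measured with ONE-Glo following 24 h treatment at 37C.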

[2] = qHTS assay to identify small molecule that activate the aryl hydrocarbon receptor (AhR) signaling pathway - cell viability counter screen (AID 743086);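 also: HepG2 liver cells carrying the AhR DRE luciferase reporter; series mostly up to about 70 µM; nearly all actives have a fitted effect of over 45% in size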
Procedure, shortened: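 Cytotoxicity counter screen: CellTiter-Fluor signal (30 min, 37 C) in 4000 HepG2 cells/well carrying the DRE-luciferase reporter, following 24 h compound exposure at 37 C.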

[3] = molecular target: Peroxisome proliferator-activated receptor gamma (Homo sapiens) (UniProt P37231); experiment: qHTS assay to identify small molecule agonists of the peroxisome proliferator-activated receptor gamma (PPARg) signaling pathway (AID 743094; active = well fitted activation curve with a large enough effect in the signal ratio in the repeat runs, not every such curve was filed as active; the % refers to the signal ratio)
Procedure, shortened: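 Following 5 h plating at 37C, PPARg-bla HEK293H cells receive compound or DMSO for 17 h; fluorescence intensity is recorded after LiveBLAzer B/G loading for 1 h at room temperature.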

[4] = molecular target: Peroxisome proliferator-activated receptor gamma (Homo sapiens) (UniProt P37231); experiment: qHTS assay to identify small molecule antagonists of the peroxisome proliferator-activated receptor gamma (PPARg) signaling pathway (AID 743191; calls by dose curve; also: series mostly up to about 63 µM; nearly all actives have a fitted effect of over 30% in size)
Procedure, shortened: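 Beta-lactamase reporter under UAS control in HEK293H PPARg-bla cells; compound treatment 17 h at 37C. Read-out: fluorescence intensity after 1 h room-temperature incubation with LiveBLAzer B/G FRET substrate.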

[5] = qHTS assay to identify small molecule antagonists of the peroxisome proliferator-activated receptor gamma (PPARg) signaling pathway - cell viability counter screen (AID 743194); also: nearly all actives have a fitted effect of over 55% in size
Procedure, shortened: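 Viability was measured as CellTiter-Glo luminescence in GeneBLAzer PPARg UAS-bla HEK293H cells. These cells had been exposed 17 h at 37 C to compounds together with rosiglitazone at 50 nM final, with the beta-lactamase readout taken in the same wells.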

[6] = qHTS assay for small molecule agonists of the antioxidant response element (ARE) signaling pathway - cell viability counter screen (AID 743203; calls by dose curve; also: nearly all actives have a fitted effect of over 55% in size)
Procedure, shortened: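 Compounds in DMSO were pinned onto ARE-bla HepG2 cells plated 5 hrs earlier at 2,000 cells/well. Sixteen hours later at 37C/5% CO2, CellTiter-Glo was added and luminescence measured after 30 min at room temperature.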

[7] = qHTS assay for small molecule activators of the heat shock response signaling pathway - cell viability counter screen (AID 743209); also: nearly all actives have a fitted effect of over 50% in size
Procedure, shortened: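 Counter screen for cytotoxicity in HeLa HSE-bla reporter cells. Treatment was 5 h at 37 C; viability was detected by luminescent ATP assay (CellTiter-Glo) in the same wells as the beta-lactamase read.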

[8] = qHTS assay for small molecule activators of the heat shock response signaling pathway (AID 743210; active = well fitted activation curve with a large enough effect in the signal ratio in the repeat runs, with a control signal flat, not every such curve was filed as active; the % refers to the signal ratio;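 also: HeLa cells with beta-lactamase reporter driven by heat shock elements; series mostly up to about 63 µM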)
Procedure, shortened: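 In HSE-bla HeLa cells, 5 h compound incubation (37 C) precedes addition of LiveBLAzer B/G substrate; after 2.5 h at room temperature, fluorescence intensity indicates reporter induction.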

[9] = qHTS assay to identify small molecule agonists of the peroxisome proliferator-activated receptor delta (PPARd) signaling pathway - cell viability counter screen (AID 743211); also: nearly all actives have a fitted effect of over 55% in size
Procedure, shortened: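 qHTS cell viability: PPARd-bla HEK293H; 17 h cpd, 37C; CellTiter-Glo, luminescence at 30 min RT.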

[10] = molecular target: Peroxisome proliferator-activated receptor delta (Homo sapiens) (UniProt Q03181); experiment: qHTS assay to identify small molecule agonists of the peroxisome proliferator-activated receptor delta (PPARd) signaling pathway (AID 743212; calls by dose curve)
Procedure, shortened: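 HEK293H UAS-bla reporter cells, human PPARd system; compounds delivered in DMSO after 5 h plating, then at 37 C. Beta-lactamase FRET read, 2 h RT substrate step.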

[11] = qHTS assay to identify small molecule antagonists of the peroxisome proliferator-activated receptor delta (PPARd) signaling pathway - cell viability counter screen (AID 743213); also: nearly all actives have a fitted effect of over 50% in size
Procedure, shortened: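 HEK293H PPARd UAS-bla cells, 5 h pre-incubation, compound + L165041 300 nM final, 17 h 37 C; B/G FRET substrate 2 h RT; then CellTiter-Glo 30 min RT, luminescence.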

[12] = molecular target: Peroxisome proliferator-activated receptor delta (Homo sapiens) (UniProt Q03181); experiment: qHTS assay to identify small molecule antagonists of the peroxisome proliferator-activated receptor delta (PPARd) signaling pathway (AID 743215; active = well fitted inhibition curve with a large enough effect in the signal ratio in the repeat runs, not every such curve was filed as active; the % refers to the signal ratio;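 also: cells stimulated with agonist L165041 at 300 nM final during compound exposure; series mostly up to about 62 µM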)
Procedure, shortened: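 With L165041 present at 300 nM final, compounds were incubated 17 h at 37 C on PPARd UAS-bla HEK293H cells. A FRET-based beta-lactamase substrate was then applied for 2 h at room temperature and fluorescence intensity recorded.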

[13] = molecular target: Bile acid receptor (Homo sapiens) (UniProt Q96RI1); experiment: qHTS assay to identify small molecule antagonists of the farnesoid-X-receptor (FXR) signaling pathway (AID 743217; active = well fitted inhibition curve with a large enough effect in the signal ratio in the repeat runs, not every such curve was filed as active; the % refers to the signal ratio)
Procedure, shortened: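 In this cell-based antagonist screen, inhibition of CDCA-driven (50 uM final) UAS-beta-lactamase expression in HEK 293T cells was measured by FRET fluorescence following 16 h compound exposure at 37 °C.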

[14] = molecular target: Bile acid receptor (Homo sapiens) (UniProt Q96RI1); experiment: qHTS assay to identify small molecule agonists of the farnesoid-X-receptor (FXR) signaling pathway (AID 743220; active = well fitted activation curve with a large enough effect in the signal ratio in the repeat runs, not every such curve was filed as active; the % refers to the signal ratio)
Procedure, shortened: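 Beta-lactamase reporter under UAS control in GeneBLAzer FXR HEK 293T cells (5000/well) measured with LiveBLAzer FRET substrate after 2 h at room temperature. Compound exposure lasted 16 h at 37C.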

[15] = molecular target: Vitamin D3 receptor (Homo sapiens) (UniProt P11473); experiment: qHTS assay to identify small molecule agonists of the vitamin D receptor (VDR) signaling pathway (AID 743222; calls by dose curve)
Procedure, shortened: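 VDR-bla cells were seeded, left 4 h, treated with compounds in DMSO for 16 h, incubated 2 h at RT with B/G FRET substrate, and read for fluorescence.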

[16] = qHTS assay to identify small molecule agonists of the vitamin D receptor (VDR) signaling pathway - cell viability counter screen (AID 743224); also: series mostly up to about 63 µM; nearly all actives have a fitted effect of over 50% in size
Procedure, shortened: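 Here cell health was gauged by luminescent ATP detection (CellTiter-Glo, 30 min RT) in VDR-bla cells that had been incubated with test compounds for 16 h at 37C and 5% CO2.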

[17] = qHTS assay to identify small molecule agonists of the farnesoid-X-receptor (FXR) signaling pathway - cell viability counter screen (AID 743218); also: nearly all actives have a fitted effect of over 45% in size
Procedure, shortened: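 After 16 h at 37 C with test compounds, FXR-bla HEK 293T cells were given LiveBLAzer B/G substrate for 2 h at RT and then CellTiter-Glo; luminescence was taken after 30 min.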

[18] = qHTS assay to identify small molecule antagonists of the farnesoid-X-receptor (FXR) signaling pathway - cell viability counter screen (AID 743221; active = well fitted cell-killing curve with a large enough effect in the repeat runs, not every such curve was filed as active; also: nearly all actives have a fitted effect of over 50% in size)
Procedure, shortened: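 After a 5 h settling period, FXR-bla HEK 293T cells receive compound and chenodeoxycholic acid (50 uM final) and incubate 16 h at 37 C; CellTiter-Glo luminescence, read after 30 min at room temperature, reports cell viability.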

[19] = molecular target: Vitamin D3 receptor (Homo sapiens) (UniProt P11473); experiment: qHTS assay to identify small molecule antagonists of the vitamin D receptor (VDR) signaling pathway (AID 743223; active = well fitted inhibition curve with a large enough effect in the signal ratio in the repeat runs, not every such curve was filed as active; the % refers to the signal ratio)
Procedure, shortened: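 Reporter line VDR-bla; stimulus 1alpha,25-(OH)2 vitamin D3, 3 nM final; compound co-addition, 16 h 37C/5% CO2; LiveBLAzer B/G substrate 2 h RT; fluorescence intensity.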

[20] = qHTS assay for small molecule agonists of the antioxidant response element (ARE) signaling pathway (AID 743202; active = well fitted activation curve with a large enough effect in the signal ratio in the repeat runs, not every such curve was filed as active; the % refers to the signal ratio; also: potency is read from the fitted curve at half-maximal effect)
Procedure, shortened: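 An ARE-responsive beta-lactamase gene stably integrated in HepG2 cells serves as reporter. After 5 h plating and 16 h compound incubation at 37 C, fluorescence of the B/G FRET substrate was measured.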
% is scaled to controls: 0 for no effect and ±100 for the full control effect.

Aryl hydrocarbon receptor (Homo sapiens), sequence (P35869 whole entry, looked up): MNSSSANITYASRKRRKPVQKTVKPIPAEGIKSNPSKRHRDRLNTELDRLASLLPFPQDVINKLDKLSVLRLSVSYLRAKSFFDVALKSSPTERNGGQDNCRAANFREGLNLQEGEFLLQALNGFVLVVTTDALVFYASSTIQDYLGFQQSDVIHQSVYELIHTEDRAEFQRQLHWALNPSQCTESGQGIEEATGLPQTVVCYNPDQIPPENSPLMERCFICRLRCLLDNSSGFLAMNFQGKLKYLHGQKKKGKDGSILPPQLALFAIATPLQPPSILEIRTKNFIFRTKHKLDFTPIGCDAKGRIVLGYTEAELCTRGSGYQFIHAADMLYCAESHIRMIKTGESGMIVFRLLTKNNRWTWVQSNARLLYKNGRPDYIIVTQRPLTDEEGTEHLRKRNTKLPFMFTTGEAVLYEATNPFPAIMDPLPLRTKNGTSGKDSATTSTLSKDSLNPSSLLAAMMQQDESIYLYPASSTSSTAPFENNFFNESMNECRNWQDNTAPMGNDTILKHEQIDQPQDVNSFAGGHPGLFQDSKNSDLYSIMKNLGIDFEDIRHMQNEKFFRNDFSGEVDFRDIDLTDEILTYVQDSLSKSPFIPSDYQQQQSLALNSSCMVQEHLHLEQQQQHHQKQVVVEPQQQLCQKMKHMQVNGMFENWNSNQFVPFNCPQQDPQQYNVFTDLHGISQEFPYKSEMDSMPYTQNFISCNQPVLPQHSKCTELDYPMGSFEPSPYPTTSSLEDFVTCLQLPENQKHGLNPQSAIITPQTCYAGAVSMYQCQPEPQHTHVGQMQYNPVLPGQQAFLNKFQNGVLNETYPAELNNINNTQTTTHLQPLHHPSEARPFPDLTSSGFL
Bile acid receptor (Homo sapiens), sequence (Q96RI1 whole entry, looked up): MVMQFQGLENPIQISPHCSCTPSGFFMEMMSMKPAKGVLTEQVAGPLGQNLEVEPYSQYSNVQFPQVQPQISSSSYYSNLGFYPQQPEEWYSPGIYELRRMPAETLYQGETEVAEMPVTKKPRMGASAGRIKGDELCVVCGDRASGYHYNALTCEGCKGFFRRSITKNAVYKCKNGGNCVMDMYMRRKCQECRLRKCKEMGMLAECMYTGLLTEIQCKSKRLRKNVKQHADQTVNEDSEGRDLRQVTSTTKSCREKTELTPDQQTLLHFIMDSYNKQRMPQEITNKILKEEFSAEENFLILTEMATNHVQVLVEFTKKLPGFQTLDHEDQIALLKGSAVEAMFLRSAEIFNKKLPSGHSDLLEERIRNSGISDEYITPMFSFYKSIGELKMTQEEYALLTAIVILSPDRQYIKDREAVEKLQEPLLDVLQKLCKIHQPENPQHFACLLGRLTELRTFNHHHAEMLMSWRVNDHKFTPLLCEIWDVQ
Vitamin D3 receptor (Homo sapiens), sequence (P11473 whole entry, looked up): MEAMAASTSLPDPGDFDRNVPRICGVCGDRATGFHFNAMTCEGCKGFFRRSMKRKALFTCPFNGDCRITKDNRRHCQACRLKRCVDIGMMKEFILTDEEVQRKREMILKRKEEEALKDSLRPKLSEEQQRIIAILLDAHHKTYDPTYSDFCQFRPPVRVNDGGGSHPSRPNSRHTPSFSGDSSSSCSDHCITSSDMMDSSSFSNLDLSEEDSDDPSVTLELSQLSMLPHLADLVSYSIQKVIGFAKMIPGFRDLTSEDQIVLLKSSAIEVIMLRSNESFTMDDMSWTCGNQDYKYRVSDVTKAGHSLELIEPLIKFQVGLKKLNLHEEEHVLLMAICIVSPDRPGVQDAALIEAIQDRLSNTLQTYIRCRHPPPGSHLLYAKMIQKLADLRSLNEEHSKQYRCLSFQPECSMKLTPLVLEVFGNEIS
Peroxisome proliferator-activated receptor gamma (Homo sapiens), sequence (P37231 whole entry, looked up): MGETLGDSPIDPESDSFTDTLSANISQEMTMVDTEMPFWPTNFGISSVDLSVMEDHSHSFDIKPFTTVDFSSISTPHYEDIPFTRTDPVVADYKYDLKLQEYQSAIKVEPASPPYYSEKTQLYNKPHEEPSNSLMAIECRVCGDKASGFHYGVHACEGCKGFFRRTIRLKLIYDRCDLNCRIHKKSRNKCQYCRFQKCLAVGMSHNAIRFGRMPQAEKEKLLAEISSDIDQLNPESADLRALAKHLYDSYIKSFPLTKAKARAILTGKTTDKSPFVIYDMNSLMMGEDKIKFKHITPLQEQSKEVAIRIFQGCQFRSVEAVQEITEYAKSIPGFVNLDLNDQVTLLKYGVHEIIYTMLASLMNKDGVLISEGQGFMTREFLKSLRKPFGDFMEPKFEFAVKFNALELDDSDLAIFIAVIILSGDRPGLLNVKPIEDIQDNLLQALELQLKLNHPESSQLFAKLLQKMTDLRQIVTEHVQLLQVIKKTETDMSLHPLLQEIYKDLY
Peroxisome proliferator-activated receptor delta (Homo sapiens), sequence (Q03181 whole entry, looked up): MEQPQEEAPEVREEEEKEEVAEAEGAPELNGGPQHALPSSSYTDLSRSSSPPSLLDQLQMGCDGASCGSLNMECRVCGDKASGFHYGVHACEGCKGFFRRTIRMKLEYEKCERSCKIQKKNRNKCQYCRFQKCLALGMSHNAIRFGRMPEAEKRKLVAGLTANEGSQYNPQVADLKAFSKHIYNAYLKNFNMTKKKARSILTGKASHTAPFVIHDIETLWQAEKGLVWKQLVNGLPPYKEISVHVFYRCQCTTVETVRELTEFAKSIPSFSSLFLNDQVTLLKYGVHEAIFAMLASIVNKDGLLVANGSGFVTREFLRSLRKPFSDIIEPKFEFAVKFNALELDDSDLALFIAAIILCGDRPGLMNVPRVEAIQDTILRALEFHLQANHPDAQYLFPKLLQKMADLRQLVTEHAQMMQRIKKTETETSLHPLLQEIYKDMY

O=C(O)c1cccc(C(=O)O)n1
inactive: Potency [1] | Potency [2] | outcome [3] | outcome [4] | Potency [5] | outcome [6] | outcome [7] | outcome [8] | Potency [9] | outcome [10] | Potency [11] | outcome [12] | outcome [13] | outcome [14] | outcome [15] | outcome [16]

C1COCCO1
inactive: Potency [1] | Potency [2] | outcome [3] | outcome [4] | Potency [5] | outcome [6] | outcome [7] | outcome [8] | Potency [9] | outcome [10] | Potency [11] | outcome [13] | outcome [17] | outcome [14] | Potency [18] | outcome [15] | outcome [19] | outcome [16]

CC(C)(C)OC(=O)N1C[C@@H](F)C[C@H]1C(=O)O
inactive: Potency [1] | Potency [2] | outcome [3] | outcome [4] | Potency [5] | Potency [20] | outcome [6] | outcome [7] | outcome [8] | Potency [9] | outcome [10] | Potency [11] | outcome [12] | outcome [17] | Potency [18] | outcome [15] | outcome [19] | outcome [16]

CCCc1ccc(N)cc1
inactive: Potency [1] | Potency [2] | outcome [3] | outcome [4] | Potency [5] | Potency [20] | outcome [6] | outcome [7] | outcome [8] | Potency [9] | outcome [10] | Potency [11] | outcome [12] | outcome [17] | Potency [18] | outcome [15] | outcome [19] | outcome [16]

CC(C)(C)CC(C)(C)N
inactive: Potency [1] | Potency [2] | outcome [3] | outcome [4] | Potency [5] | Potency [20] | outcome [6] | outcome [7] | outcome [8] | Potency [9] | outcome [10] | Potency [11] | outcome [12] | outcome [17] | Potency [18] | outcome [15] | outcome [19] | outcome [16]

CC(C)c1ccc2oc3nc(N)c(C(=O)O)cc3c(=O)c2c1
active: Potency [1] 0.841 µM | Potency [20] 23.7 µM
inactive: Potency [2] | outcome [3] | outcome [4] | Potency [5] | outcome [6] | outcome [7] | outcome [8] | Potency [9] | Potency [11] | outcome [17] | Potency [18] | outcome [19]

CC(=O)O[C@H](CC(=O)[O-])C[N+](C)(C)C
inactive: Potency [1] | Potency [2] | outcome [3] | outcome [4] | Potency [5] | outcome [6] | outcome [7] | outcome [8] | Potency [9] | outcome [10] | Potency [11] | outcome [12] | outcome [17] | Potency [18] | outcome [16]

Nc1cc(N)cc(C(=O)O)c1
inactive: Potency [1] | Potency [2] | outcome [3] | outcome [4] | Potency [5] | outcome [6] | outcome [7] | outcome [8] | outcome [10] | Potency [11] | outcome [12] | outcome [13] | outcome [14] | Potency [18] | outcome [15] | outcome [19] | outcome [16]

FC(F)(F)C(F)(F)C(F)(F)C(F)(F)C(F)(F)C(F)(F)C(F)(F)C(F)(F)C(F)(F)C(F)(F)F
inactive: activation [1] 0.197% [at 8.47 µM] | viability change, negative = cytotoxic [2] 24.8% [at 8.47 µM] | activation [3] -0.797% [at 7.08 µM] | ratio activity, negative = inhibition [4] -8.26% [at 5.95 µM] | activity change, negative = cytotoxicity [5] 1.8% [at 5.95 µM] | activation [20] 0.659% [at 8.36 µM] | viability change, negative = cytotoxic [6] 0.46% [at 8.36 µM] | activation [8] 2.05% [at 5.95 µM] | activity change, negative = cytotoxicity [9] 5.8% [at 5.95 µM] | viability change, negative = cytotoxic [11] -11.7% [at 6.26 µM] | viability change, negative = cytotoxic [17] 1.72% [at 5.95 µM] | activity change, negative = cytotoxicity [18] 9.95% [at 5.95 µM] | activation [15] 0.833% [at 6.01 µM] | activity change, negative = inhibition [19] -8.47% [at 6.95 µM] | activity change, negative = cytotoxicity [16] 9.06% [at 5.95 µM]

NCCNC(=O)c1ccc(Cl)cn1
inactive: Potency [1] | Potency [2] | outcome [3] | outcome [4] | Potency [5] | outcome [6] | outcome [7] | outcome [8] | Potency [9] | Potency [11] | outcome [17] | Potency [18] | outcome [15] | outcome [19] | outcome [16]

C=C(C)[C@@H]1CCC2=CC(=O)C[C@@H](C)[C@]2(C)C1
inactive: Potency [1] | Potency [2] | outcome [3] | outcome [4] | Potency [5] | Potency [20] | outcome [6] | outcome [7] | outcome [8] | Potency [9] | outcome [10] | Potency [11] | outcome [12] | outcome [17] | Potency [18] | outcome [15] | outcome [16]

COCc1ccc(COC)cc1
inactive: Potency [1] | Potency [2] | outcome [3] | outcome [4] | Potency [5] | Potency [20] | outcome [6] | outcome [7] | outcome [8] | Potency [9] | Potency [11] | outcome [13] | outcome [17] | outcome [14] | Potency [18] | outcome [19] | outcome [16]

OCCCCCCO
inactive: Potency [1] | Potency [2] | outcome [3] | outcome [4] | Potency [5] | Potency [20] | outcome [6] | outcome [7] | outcome [8] | Potency [9] | outcome [10] | Potency [11] | outcome [12] | outcome [13] | outcome [17] | outcome [14] | Potency [18] | outcome [19] | outcome [16]

NC1CCN(c2cccc(Cl)n2)CC1
inactive: Potency [1] | Potency [2] | outcome [3] | outcome [4] | Potency [5] | Potency [20] | outcome [6] | outcome [7] | outcome [8] | Potency [9] | outcome [10] | Potency [11] | outcome [13] | outcome [17] | outcome [14] | outcome [15] | outcome [19] | outcome [16]

CCCCCCCCN(C)CCCCCCCC
inactive: Potency [1] | Potency [2] | outcome [3] | outcome [4] | Potency [5] | Potency [20] | outcome [6] | outcome [7] | outcome [8] | outcome [10] | Potency [11] | outcome [12] | outcome [17] | Potency [18] | outcome [15] | outcome [19] | outcome [16]

Cc1cc(C)c(NC(=O)CN(CC(=O)O)CC(=O)O)c(C)c1Br
inactive: Potency [1] | Potency [2] | outcome [3] | outcome [4] | Potency [5] | outcome [6] | outcome [7] | outcome [8] | Potency [9] | Potency [11] | outcome [17] | Potency [18] | outcome [15] | outcome [16]
